Each structure is given as a SMILES string. Calls of active or inactive are those of the source. Unless noted, the rule behind the calls is not given here.

Assay [1] in a line: HepG2 liver cancer cell viability effects, profiling panel, resazurin fluorescence, 24 h, PK04 Diversity Set (AID 1172). Note: test concentration not given here. Particulars: higher = more signal. (Alamar Blue is a resazurin reagent that responds to reducing activity.)
A short description of assay [2]: basal S. cerevisiae growth modulation, no modifier, primary screen, OD600, strain BY4716, 24 h, basal condition (AID 1173). Particulars: OD600, 24 h, higher = more signal, called active from +8 up or from −8 down.
Assay [3] is described as follows: MM1S myeloma cell viability, profiling panel, resazurin fluorescence, basal, 24 h, PK04 Diversity Set (AID 1174).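 Note: MM1S multiple myeloma cell line; test concentration not given here.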 Particulars: higher = more signal, called active from +8 up or from −8 down.
Assay [4] concerns the target Dihydroorotate dehydrogenase (quinone), mitochondrial (Plasmodium falciparum (isolate 3D7)) (UniProt Q08210). Nature of the assay: PfDHODH enzyme inhibitors, primary screen, biochemical, C-terminal His tag, absorbance 600 nm (AID 1175).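 Note: recombinant parasite enzyme with a five histidine tag at its C terminus; test concentration not given here.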 To be noted: DCIP absorbance 600 nm, higher = more signal, called active from +8 up or from −8 down.
A short description of assay [5]: P. aeruginosa biofilm formation inhibitors, primary screen, strain PAO1, LB-PBS medium, absorbance 600 nm (AID 1176). Note: test concentration not given here. To be noted: P. aeruginosa PAO1 growth/biofilm, A600, 12 h; higher = more signal.
Assay [6] can be described thus: S. cerevisiae RM11-1a growth modifiers, primary screen, strain RM11-1a, OD600, basal, 24 h (AID 1177).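 Note: cultures grown under basal conditions with no added stressor; test concentration not given here.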 To be noted: OD600, 24 h, higher = more signal, called active from +8 up or from −8 down.
Assay [7] in a line: E. coli acrAB mutant growth effects, primary screen, E. coli filamentation inducers, strain DRC39, OD650, 24 h (AID 1178).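 Note: growth measured as culture turbidity by optical density at 650 nm; test concentration not given here.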 To be noted: higher = more signal, called active from +8 up or from −8 down.
Assay [8] is described as follows: E. coli acrAB mutant growth effects, primary screen, E. coli filamentation inducers, strain DRC39, OD650, 48 h (AID 1179).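 Note: screen aims at cell division blockers that make cells filament.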 Particulars: E. coli DRC39 delta-acrAB growth, higher = more signal, called active from +8 up or from −8 down.
Assay [9] can be described thus: RPMI8226 myeloma cell viability, profiling panel, resazurin fluorescence, basal, 24 h, PK04 Diversity Set (AID 1180).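 Note: RPMI8826 multiple myeloma cell line at 5000 cells per well; test concentration not given here.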 To be noted: higher = more signal.
Assay [10] deals with E3 ubiquitin-protein ligase XIAP (Homo sapiens) (UniProt P98170). Nature of the assay: XIAP binders, primary screen, biophysical, small-molecule microarray, fluorescence 635 nm (AID 1181).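 Note: score merges 667 nm emission and signal to noise over triplicate slides.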 Particulars: small-molecule microarray binding, higher = more signal.
Chain of E3 ubiquitin-protein ligase XIAP (Homo sapiens) (P98170 whole entry, looked up): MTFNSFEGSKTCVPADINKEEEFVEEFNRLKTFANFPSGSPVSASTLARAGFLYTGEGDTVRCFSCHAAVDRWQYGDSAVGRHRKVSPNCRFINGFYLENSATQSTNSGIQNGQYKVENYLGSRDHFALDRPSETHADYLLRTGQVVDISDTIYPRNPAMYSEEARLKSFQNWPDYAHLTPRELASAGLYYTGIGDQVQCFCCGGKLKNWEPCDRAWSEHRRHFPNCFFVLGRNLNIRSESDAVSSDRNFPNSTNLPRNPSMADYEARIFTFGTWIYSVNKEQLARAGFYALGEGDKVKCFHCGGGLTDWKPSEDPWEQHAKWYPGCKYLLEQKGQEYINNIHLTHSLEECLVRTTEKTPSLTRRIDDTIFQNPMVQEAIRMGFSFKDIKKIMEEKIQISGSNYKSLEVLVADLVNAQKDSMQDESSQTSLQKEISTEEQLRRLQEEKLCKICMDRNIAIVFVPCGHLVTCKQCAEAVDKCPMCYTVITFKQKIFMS

Chain of Dihydroorotate dehydrogenase (quinone), mitochondrial (Plasmodium falciparum (isolate 3D7)) (Q08210 whole entry, looked up): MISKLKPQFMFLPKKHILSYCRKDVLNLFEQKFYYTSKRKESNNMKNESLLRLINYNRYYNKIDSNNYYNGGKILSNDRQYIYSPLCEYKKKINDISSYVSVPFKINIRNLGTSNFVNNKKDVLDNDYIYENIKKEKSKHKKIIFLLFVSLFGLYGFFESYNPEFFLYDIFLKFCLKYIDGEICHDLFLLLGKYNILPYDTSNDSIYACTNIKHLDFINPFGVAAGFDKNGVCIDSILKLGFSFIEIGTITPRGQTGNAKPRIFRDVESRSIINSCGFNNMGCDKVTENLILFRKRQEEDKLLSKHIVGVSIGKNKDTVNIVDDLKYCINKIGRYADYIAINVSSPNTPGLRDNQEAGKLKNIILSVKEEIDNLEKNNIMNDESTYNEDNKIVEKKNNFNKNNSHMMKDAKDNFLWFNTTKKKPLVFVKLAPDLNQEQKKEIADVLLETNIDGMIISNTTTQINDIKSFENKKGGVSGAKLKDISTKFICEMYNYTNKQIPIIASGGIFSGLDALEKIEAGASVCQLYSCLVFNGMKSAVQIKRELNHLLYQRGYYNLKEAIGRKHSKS

Consider `COC(=O)[C@@H]1CC[C@H](C)[C@@H](c2ccc(Br)cc2)N1C(=O)C(F)(F)F`, for which the z-score was 0.0841 in assay [1]; -0.475 (inactive) in [2]; 0.27 (inactive) in assay [3]; 0.213 (inactive) in assay [5]; 1.21 (inactive) in assay [6]; -0.0765 (inactive) in assay [7]. For the same compound, the z-score was -0.204 (inactive) in [8] and 0.399 in assay [9]. The composite z-score is 0.724 (inactive) in assay [4] and 0.0225 in assay [10].
With `CON=C(C)CCN1CCc2nc(-c3ccccc3)c(-c3ccccc3)cc2C1`, the z-score is 1.86 in [1]; -6.56 (inactive) in assay [2]; -0.217 (inactive) in assay [3]; 0.958 (inactive) in assay [5]; 0.886 (inactive) in assay [6]; 0.83 (inactive) in assay [7]. The z-score in assay [8] is -2.48 (inactive); in [9] it was 1.14. In addition, the composite z-score is -0.467 (inactive) in assay [4] and -0.0115 in assay [10].
In the case of `CCc1cc2c(nc1CC)CCN(CCC(C)=NOCC[C@@H]1C=C[C@H](OC(C)=O)[C@@H](COC(C)=O)O1)C2`, the z-score in assay [1] was 0.0383; in assay [2] it was 0.859 (inactive); in assay [3], -0.123 (inactive); in assay [5], 0.122 (inactive); in [6], 1.23 (inactive); in [7], -0.157 (inactive). Further, the figures for the z-score in [8] and in assay [9] were -1.33 (inactive) and 0.154, respectively. Besides, the composite z-score in assay [4] is 0.903 (inactive); in assay [10], -0.212.
As to `CCN1C(=O)[C@H]2[C@H]3[C@H](O)[C@H](O)CC(=NNC(=O)OCc4ccccc4)[C@@H]3CC[C@H]2C1=O`, the z-score is -0.501 in assay [1]; 0.226 (inactive) in [2]; -0.453 (inactive) in assay [3]; -0.814 (inactive) in [5]; -0.338 (inactive) in assay [6]; 0.313 (inactive) in [7]. In addition, the z-score in [8] was 0.0507 (inactive); in [9], -0.747. Further, the composite z-score was -0.283 (inactive) in assay [4] and -0.0476 in [10].
Turning to `CCOC(=O)CCN1C(=O)[C@H]2[C@H]3[C@H](O)[C@H](O)CC(=NO[C@@H]4O[C@H](CO)[C@@H](O)[C@H](O)[C@H]4O)[C@@H]3CC[C@H]2C1=O`, the z-score in assay [1] is -0.901; in assay [2], -1.4 (inactive); in [3] it was -0.481 (inactive); in [5], 0.48 (inactive); in [6], -0.445 (inactive); in assay [7] it was 0.225 (inactive). Also, the values for the z-score in [8] and in assay [9] were 0.79 (inactive) and -0.634, respectively. In addition, the composite z-score in [4] is -0.451 (inactive); in assay [10], -0.0125.
As to `CC(C)[C@@H](OCc1ccccc1)[C@H](C)C=NOC[C@@H](O)[C@H]1O[C@@H]2OC(C)(C)O[C@@H]2[C@H]1O`, the z-score was -0.752 in assay [1]; -0.848 (inactive) in assay [2]; -0.587 (inactive) in assay [3]; 0.241 (inactive) in assay [5]; 1.28 (inactive) in assay [6]; 0.0024 (inactive) in assay [7]. Moreover, the z-score was -1.79 (inactive) in [8] and -0.766 in assay [9]. The composite z-score in assay [4] is 0.188 (inactive); in [10], 0.191.
As for `CC(=O)OC[C@H]1O[C@@H](ON=C2[C@H]3CCn4c(=O)n(-c5ccccc5)c(=O)n4[C@H]3[C@H](O)[C@@H]3O[C@H]23)[C@H](OC(C)=O)[C@@H](OC(C)=O)[C@@H]1OC(C)=O`, the z-score in assay [1] is -0.779; in [2] it was -0.499 (inactive); in assay [3] it was -0.718 (inactive); in [5] it was -0.443 (inactive); in assay [6], -0.184 (inactive); in [7], 0.435 (inactive). Also, the z-score in assay [8] was 0.381 (inactive); in [9], -1.1. Besides, the composite z-score in assay [4] is -1.44 (inactive); in assay [10], -0.174.
Turning to `COc1ccc(O[C@H]2C=C[C@@H](c3ccccc3)O[C@@H]2CON=C2c3cc(OC)ccc3O[C@H](c3cccc(OC)c3)[C@H]2O)cc1`, the z-score was -0.568 in assay [1]; 0.311 (inactive) in assay [2]; -0.89 (inactive) in assay [3]; 1.53 (inactive) in assay [5]; 0.041 (inactive) in assay [6]; 0.779 (inactive) in assay [7]. In addition, the z-score in assay [8] is -0.824 (inactive); in assay [9], -0.387. Further, the composite z-score in assay [4] was 0.586 (inactive); in [10] it was -0.206.
For the compound `CC(C)[C@@H](OCc1ccccc1)[C@H](C)C=NO[C@@H](C)c1cn([C@H](CO)Cc2ccccc2)nn1`, the z-score in assay [1] was -1.07; in assay [2] it was -2.35 (inactive); in [3], -0.883 (inactive); in [5] it was 0.241 (inactive); in assay [6] it was -0.0022 (inactive); in assay [7], 0.805 (inactive). The z-score in [8] is 0.633 (inactive); in assay [9] it was -1.63. Also, the figures for the composite z-score in assay [4] and in [10] were -0.984 (inactive) and 0.0374, respectively.
Regarding `CCN1C(=O)[C@H]2[C@H]3[C@H](O)[C@H](O)CC(=NOCC[C@@H]4C=C[C@H](OC(C)=O)[C@@H](COC(C)=O)O4)[C@@H]3CC[C@H]2C1=O`, the z-score in assay [1] was -1.02; in assay [2] it was 0.508 (inactive); in assay [3], -1.85 (inactive); in assay [5], 1.22 (inactive); in [6], -0.183 (inactive); in assay [7] it was 0.178 (inactive). Besides, the z-score is -0.0655 (inactive) in assay [8] and -1.05 in assay [9]. Further, the composite z-score in [4] is -0.666 (inactive); in assay [10], 0.134.
For `C=C(C)C(=O)OC[C@H]1CN2[C@@H](CC[C@@H](C)[C@@H]2c2ccc(Br)cc2)C(=O)O1`, the z-score was 0.497 in assay [1]; -1.84 (inactive) in assay [2]; -0.255 (inactive) in assay [3]; -0.136 (inactive) in assay [5]; 0.912 (inactive) in assay [6]; 0.644 (inactive) in assay [7]. Further, the z-score in [8] is -1.77 (inactive); in assay [9] it was -0.314. Besides, the results for the composite z-score in assay [4] and in assay [10] were 0.672 (inactive) and 0.256, respectively.
Consider `C=CC[C@@H]1C=C[C@H](Oc2ccc(C)cc2)[C@@H](COC(=O)NCc2cccc3ccccc23)O1`, for which the z-score was 1.08 in [1]; -0.469 (inactive) in [2]; 0.841 (inactive) in assay [3]; 0.119 (inactive) in assay [5]; 0.74 (inactive) in [6]; -0.899 (inactive) in [7]. The z-score in assay [8] is -0.629 (inactive); in assay [9] it was 0.901. In addition, the composite z-score was 0.438 (inactive) in assay [4] and -0.0559 in [10].
For `COc1ccc(OC[C@@H]2CC3[C@@H](c4ccc(Br)cc4)[C@H](C)CC[C@H]3C(=O)O2)cc1` (stereo not given in full), the z-score was 0.527 in assay [1]; -0.845 (inactive) in assay [2]; 0.364 (inactive) in assay [3]; -0.315 (inactive) in [5]; 0.0086 (inactive) in [6]; -0.941 (inactive) in [7]. Besides, the figures for the z-score in [8] and in assay [9] were -1.58 (inactive) and 1.04, respectively. Further, the composite z-score in assay [4] was 0.301 (inactive); in [10], 0.326.

(Values after PubChem BioAssay.)
